Screening data from PubChem BioAssay.
NPC1 prom act: activates the NPC1 promoter; actives 2.4% (n = 320,000); Potency, µM (top dose mostly 9.22 µM), inactives show at the top dose activation, most hits filed as activators; Huh7 NPC1 promoter luciferase reporter, 24 h; AID 485313; also: % of control where 0% means no effect; nearly all actives have a fitted effect of over 60% in size
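In 1536-well qHTS, Huh7 cells harboring an NPC1 promoter–luciferase construct received compound for 24 h; activation was quantified by luminescence following luciferase reagent addition.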
Luc counter: Kinase-Glo luciferase inhibition (counter-screen). Q27757. Kinase-Glo luciferase, ATP luminescence, 8 min. Potency, µM (titrated, usually from 38.3 µM), for inactives: at the top dose activity change, negative = inhibition, actives largely listed as inhibitors. actives 0.28% (n = 200,000). AID 1379; also: % is scaled to controls: 0 for no effect and ±100 for the full control effect; nearly all actives have a fitted effect of over 60% in size
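Compound is pinned into ATP-containing buffer (10 uM ATP, imidazole pH 7.2, 7 mM MgCl2). Kinase-Glo luciferase reagent is then added. Light output is recorded following an 8-min room-temperature incubation.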
Rab9 promoter act: Rab9 promoter activation. Huh7 Rab9 promoter-luciferase reporter, luminescence, 24 h. Potency, µM (doses to about 9.22 µM), for the others: at the highest dose activation, negative = inhibition, most hits filed as activators. actives 2.8% (n = 320,000). AID 485297; also: % of control where 0% means no effect; nearly all actives have a fitted effect of over 60% in size
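Measured in stably transfected Huh7 cells bearing a Rab9 promoter–luciferase construct: 24 h compound treatment at 37 °C, followed by luminescence detection.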
SMN2 splice enh: SMN2 splice variant enhancement; actives 2.8% (n = 210,000); AID 1458; Potency, µM (highest dose often 46.1 µM), inactives show at the highest dose activity change, positive = activation, hits mostly activators; HEK293 SMN2-luciferase splicing reporter, luminescence, 30-36 h; also: % of control where 0% means no effect; nearly all actives have a fitted effect of over 55% in size
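HEK293 cells carry an SMN2 […]–luciferase reporter in which exon 7 inclusion puts luciferase in frame. Cells were plated 10-12 h before compound addition, then incubated 30-36 h at 37C. ONE-Glo luminescence was read; sodium butyrate at 4.5 mM final served as control.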
FLuc counter: counter-screen for miR-21 project: firefly luciferase inhibitors or activators; Potency, µM (titrated, usually from 57.5 µM), for the others: at the highest dose activity change, negative = inhibition, actives largely listed as inhibitors; AID 588342; actives 6.9% (n = 360,000); P08659; purified FLuc, Km substrates, luminescence inhibition;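 also: plate controls were vehicle for no effect and reference inhibitor for full effect; nearly all actives have a fitted effect of over 55% in size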
Target sequence (P08659 whole entry, looked up): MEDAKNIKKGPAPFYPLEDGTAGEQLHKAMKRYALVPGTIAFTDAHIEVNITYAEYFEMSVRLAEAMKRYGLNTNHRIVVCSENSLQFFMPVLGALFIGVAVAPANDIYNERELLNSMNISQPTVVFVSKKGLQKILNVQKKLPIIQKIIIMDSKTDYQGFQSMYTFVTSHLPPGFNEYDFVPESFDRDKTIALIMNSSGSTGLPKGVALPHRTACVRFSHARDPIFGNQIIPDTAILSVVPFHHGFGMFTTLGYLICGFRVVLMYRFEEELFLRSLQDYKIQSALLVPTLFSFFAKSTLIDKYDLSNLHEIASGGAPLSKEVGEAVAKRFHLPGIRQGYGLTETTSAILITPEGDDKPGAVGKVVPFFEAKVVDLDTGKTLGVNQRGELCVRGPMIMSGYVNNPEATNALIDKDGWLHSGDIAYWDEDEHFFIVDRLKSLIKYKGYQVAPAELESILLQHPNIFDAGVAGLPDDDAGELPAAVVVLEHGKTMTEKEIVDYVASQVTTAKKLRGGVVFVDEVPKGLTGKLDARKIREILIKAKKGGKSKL
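Purified P. pyralis luciferase (10nM final) with 10uM D-luciferin and 10uM ATP (Km levels) in 50mM Tris acetate pH 7.5, 10mM Mg acetate, 0.01% Tween-20, 0.05% BSA; qHTS 6-point titration, ~60 µM downward; luminescence read.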
ELG1 genotox: inducers of genotoxicity in HEK293T ELG1-luciferase cells. HEK293T ELG1-luciferase reporter, luminescence, 16 h. Potency, µM (doses to about 46 µM), for the others: at the highest dose activity change, positive = activation, most hits filed as activators. actives 1.3% (n = 330,000). AID 504466; also: % of control where 0% means no effect; nearly all actives have a fitted effect of over 60% in size
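DMSO vehicle served as control against compound-treated ELG1-luciferase HEK293T cells; exposure lasted 16 hr at 37 °C and 5% CO2, followed by ONE-Glo luminescence detection after 30 min.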
Active calls of the source: *; u = inconclusive; x = no result given; [ ] = dose if it differs, or a comment. Sampled rows, rich in hits. Any-hit rate of the full collection: about 7.5%. Calls follow the shape of the dose curve; as a rule, active = well fitted curve in the direction sought with a large enough effect; inconclusive = small, poorly fitted or top-dose-only effect, or another doubt; inactive = no such curve, though single readings can be large; an effect the other way counts as inactive or inconclusive. Potency is read from the fitted curve at half-maximal effect.

SMILES | NPC1 prom act | Luc counter | Rab9 promoter act | SMN2 splice enh | FLuc counter | ELG1 genotox
O=C(Nc1cccc(Cl)c1)c1cnccn1 | 2.8% | x | 25.2% | x | -12.1% | 13.9%
CC(C)Oc1ccccc1C1C=C(C(=O)O)Nc2ncnn21 (stereo unspecified) | x | x | x | -8.0% | -5.4% | x
Nc1nnc(-c2ccccc2F)s1 | 8.6% | -4.4% | 15.5% | x | u | 14.6%
COc1cc(Cl)c(C)cc1NC(=O)NC1COc2ccccc2C1 (stereo unspecified) | x | x | x | x | -16.5% | x
Cc1cccc(-c2ncc(S(=O)(=O)C(C)(C)C)c(N)n2)c1 | 3.98µM* | x | 3.16µM* | x | u | 11.4%
O=C1NC(=S)N/C1=C/c1ccc2c(c1)OCO2 | -5.5% | x | -13.9% | x | u | -15.1%
O=C(NCc1ccccc1)c1ccc2c(=O)n3c(nc2c1)CCCCC3 | -1.2% | x | 6.4% | x | -1.2% | 3.0%
CN(C(=O)/C=C/c1ccc2c(c1)OCO2)c1ccccc1 | u | 0.5% | u | u | u | 8.4%
Cc1cc(C(=O)Nc2ccc(S(=O)(=O)Nc3onc(C)c3C)cc2)c(C)o1 | 0.4% | 3.1% | 12.0% | 13.7% | u | 1.4%
Cc1ccc(C(=O)O/N=C(\N)c2ccccn2)cc1 | 0.501µM* | x | 1.12µM* | x | 0.0239µM* | u
COc1ccccc1C(=O)NNC(=O)c1cccc(O)c1 | u | x | u | x | 12µM* | u
COCC(C)Nc1ncnc2c1cnn2-c1cccc(Cl)c1 (stereo unspecified) | x | x | x | x | 13.5µM* | x
c1coc(CNc2nc3ccccc3s2)c1 | 1.58µM* | x | u | x | 7.57µM* | u
CCOC(=O)C1(Cc2cccc(OC)c2)CCN(C2CCOCC2)CC1 | u | -4.4% | u | x | 3.01µM* | u
CC(=O)Nc1ccc(NC(=O)c2ccc3c(c2)CCN3S(C)(=O)=O)cc1 | -1.6% | x | -10.6% | x | -1.4% | -1.7%
O=C(NCCc1ccccc1)c1ccc(Cn2c(SCc3ccc(F)cc3)nc3cccnc32)cc1 | x | x | x | x | 4.78µM* | x
CC#CC(=O)N1CCCC(Cc2cccc(OC)c2)(C(=O)OCC)C1 (stereo unspecified) | u | x | u | x | 23.9µM* | 16.0%
Nc1ccc2oc(-c3cc(Br)ccc3Cl)nc2c1 | -0.7% | -5.6% | 3.1% | 12.3% | u | u
Cc1cc(C)c(NC(=O)Cn2nnc(-c3nc(-c4ccccc4)no3)c2N)c(C)c1 | x | x | x | x | 0.5% | x
O=C(Cc1nc2ccccc2[nH]1)c1ccc(Br)cc1 | 28.8% | -1.9% | u | u | 21.3µM* | 8.9%
CS(=O)(=O)N1N=C(c2ccccc2)CC1c1ccc2nccnc2c1 (stereo unspecified) | 12.8% | 3.0% | 3.8% | -4.2% | u | 0.3%
Cc1ccccc1OCC(=O)Nc1ccc(C(=O)OCc2cc(=O)n3c(C)csc3n2)cc1 | x | x | x | x | 0.5% | x
COc1ccc(S(=O)(=O)N2CCOCC2)cc1NC(=O)c1ccc(=O)[nH]c1 | -1.0% | x | 10.4% | x | -0.1% | 2.7%
CCC1CCCCN1C(=O)CSc1nnc(-c2ccc(Cl)cc2)o1 (stereo unspecified) | 1.3% | 1.3% | 1.3% | -45.1% | -15.1% | -5.0%
C/C(=N\NC(=O)c1cc(-c2cccs2)nc2ccccc12)c1ccccn1 | -19.5% | 0.1% | -44.9% | -80.6% | 23.9µM* | -0.2%
SMILES | NPC1 prom act | Luc counter | Rab9 promoter act | SMN2 splice enh | FLuc counter | ELG1 genotox
c1ccc(-c2ccc(-c3ccccn3)s2)nc1 | u | x | 3.98µM* | x | 1.51µM* | u
Cn1cc(C(=O)NCc2ccccc2)c(=O)c2cc(S(=O)(=O)N3CCOCC3)ccc21 | x | x | x | 12.2% | -1.9% | x
Cc1cc(C)cc(NC(=O)c2c(C)oc3nc(C)nc(N4CCCC4)c23)c1 | x | x | x | x | 15.2% | x
CC1CCC/C(=C\Nc2ccc(C(=O)O)c(O)c2)C1=O (stereo unspecified) | 3.55µM* | x | 3.55µM* | x | 10.7µM* | u
Cc1ccc(Nc2nc(CSc3nnc(-c4ccc(F)cc4)n3C)cs2)cc1 | u | 1.6% | u | 10µM* | 1.35µM* | 15.7%
COc1ccccc1-c1cc2ccccc2[nH]1 | 29.6% | 0.8% | u | 12.6µM* | 15.1µM* | u
CCn1c(/C(C#N)=N/O)nc2ccccc21 | 0.1% | -0.8% | 0.7% | -46.4% | 0.2% | -3.6%
C/C(=N\NC(=O)c1ccc(O)cc1O)c1cccnc1 | 23.7% | x | u | x | 9.53µM* | 10.8%
O=C(/C=C\Nc1ccccc1Br)c1ccc2c(c1)OCO2 | u | 10µM* | 0.447µM* | 3.16µM* | 0.0849µM* | u
CCOc1ccc(S(=O)(=O)Nc2ccc3c(c2)N(C(C)=O)CCC3)cc1 | x | x | x | x | -4.0% | x
Cc1cc(C)c(NC(=O)CSc2ccnc(=O)[nH]2)c(C)c1 | x | x | x | x | 3.6% | x
CC(Sc1nnc(Nc2ccccc2)s1)C(=O)Nc1nc(-c2ccccc2)cs1 (stereo unspecified) | -1.7% | 3.2% | 1.1% | 3.98µM* | -4.6% | -8.2%
COc1ccc(-n2c(C)cc(/C=C3\C(=N)N4N=C(CC(=O)N5CCOCC5)SC4=NC3=O)c2C)c(OC)c1 | -2.2% | x | -10.0% | x | u | 5.0%
CNC(=O)c1c(NC(=O)c2cccc(C)c2)sc2c1CCC2 | u | x | u | x | 21.3µM* | u
O=c1cc(-c2ccc(F)cc2)[nH][nH]1 | -3.5% | -0.3% | -1.8% | 19.0% | -0.2% | -1.8%
O=C(Nc1nc2ccc(F)cc2s1)C1CCN(S(=O)(=O)c2cc([N+](=O)[O-])ccc2Cl)CC1 | -21.3% | -0.2% | -19.5% | -2.0%[1.84 µM] | 10.7µM* | -13.1%
CCOc1ccccc1NC(=O)CCNS(=O)(=O)c1ccc2c(c1)CCN2C(=O)C1CC1 | x | x | x | x | -8.6% | x
O=C(N/N=C/c1ccco1)c1cc(-c2cccc(Br)c2)nc2ccccc12 | -0.2% | -0.9% | -0.3% | -46.1% | 4.78µM* | -0.7%
Cn1cc(C(=O)c2ccccc2)cc1-c1nc2ccccc2n1C | -0.3% | -2.8% | -5.6% | -10.3% | -9.9% | -16.8%
Cc1ccc(NC(=O)c2ccc(CSc3nnnn3C)cc2)cc1 | 2µM* | -1.6% | 1.58µM* | 8.91µM* | 4.78µM* | u
Cc1ccccc1OCC(=O)Nc1ccc2c(c1)OCO2 | u | -10.5% | 7.3% | -8.9% | 13.5µM* | u
Cc1cc(C)c(C)c(OCC(=O)O/N=C(\N)c2ccccn2)c1 | 0.2% | -2.3% | -3.6% | -9.7% | -9.0% | 0.2%
Cc1ccc(C)c(NC(=O)CSc2ncc(S(=O)(=O)c3ccc(C)c(Cl)c3)c(=O)[nH]2)c1 | x | x | x | x | 10.7µM* | x
C=CCc1c(C)nc(-c2ccccc2)nc1N/N=C/c1ccccc1 | -0.2% | 0.3% | -3.0% | 9.2% | 9.53µM* | 0.6%
